# Hit rate of the full screen: of about 1,900 compounds, about 320 (17%) were called active. A selection follows. Unmarked numbers belong to inactive results. Cut-off read from the data, not from the text of the source: active = inhibition above about 30%; inactive = the rest.
# System: CCHF virus ovarian tumor domain protease (vOTU, L protein)
# Test: CCHFV vOTU protease inhibitors, confirmation, biochemical, Pep-AMC substrate, fluorescence (AID 686976)
# Conditions: Recombinant CCHFV vOTU, at 11.5 µM, stronger effect = higher value
row,Structure (SMILES),inhibition
1,CN(C)N1C(N)=C(C#N)C(c2ccc(Br)cc2)C2=C1CCCC2=O (stereo unspecified),-25.8%
2,CCCS(=O)(=O)NC(=O)C1(C)CCN(C(=O)c2sccc2C)C1 (stereo unspecified),-18.9%
3,COc1ccc(C(N)c2csc(NC(=O)Nc3cccc(C(F)(F)F)c3)n2)cc1 (stereo unspecified),-16.9%
4,CCOC(=O)c1c(C)[nH]c2c1-c1ccccc1C(=O)C2=O,98.7% (active)
5,Cc1ccc(S(=O)(=O)N2[C@@H](c3ccc(Br)cc3)C(C(=O)O)=C[C@H]2CC2CCCC2)cc1,24.4%
6,COCCNC(=O)Nc1ccc2nc(-c3ccco3)c(-c3ccco3)nc2c1,1.78%
7,O=C1NC(c2ccc(-c3ccccc3[N+](=O)[O-])o2)C(C(=O)c2ccc(Cl)cc2)C(O)(C(F)(F)F)N1 (stereo unspecified),34.9% (active)
8,CCN(CC)C(=O)C1=C(C)N(Cc2ccc(C(C)(C)C)cc2)C(=O)C(CC(=O)NCc2cccc3ccccc23)C1 (stereo unspecified),3.3%
9,CCc1ccc(OCC(=O)NCC(c2ccc(Cl)cc2)N2CCCCC2)cc1 (stereo unspecified),14.2%
10,CC(C(=O)Nc1ccccc1-c1ccccc1)N1CCOCC1 (stereo unspecified),-10.3%
11,Cc1ccnc(NS(=O)(=O)c2ccc(NC(=O)c3oc4ccccc4c3C)cc2)n1,5.34%
12,O=C(O)c1ccccc1/C=N/Nc1ccc(S(=O)(=O)Nc2ccc(Cl)cc2)cc1[N+](=O)[O-],12.4%
13,Cc1coc2c(O)cc3c(c12)OC1(N2CCCCC2)C(=O)NCCCC31 (stereo unspecified),47.2% (active)
14,Cc1oc2c(c1C(=O)N1CCOCC1)C(=O)c1ccccc1C2=O,41% (active)
15,Oc1ccc(N=Cc2c(O)ccc3ccccc23)cc1,4.75%
16,O=C(NCCc1ccc(Cl)cc1Cl)c1cc([N+](=O)[O-])c[nH]c1=O,-6.11%
17,Oc1ccc(CNc2ccccc2O)cc1,-5.66%
18,COc1ccc(S(=O)(=O)/N=C2\C=C(NS(=O)(=O)c3ccccc3)C(=O)c3ccccc32)cc1,33% (active)
19,COc1ccc2c(c1)C(C)=CC(C)(C)N2C(=O)Nc1ccccc1,-94.5%
20,CC(=O)N(C1=C(Cl)C(=O)c2ccccc2C1=O)c1ccc(C(=O)O)cc1,101% (active)
21,CCc1ccc2c(c1)NC(=O)C2(C)Cc1ccc(OC(F)(F)F)cc1 (stereo unspecified),3.85%
22,O=C(O)c1cc(S(=O)(=O)Nc2ccc3cn[nH]c3c2)ccc1Br,-10.8%
23,CCCSc1nc(NCc2ccco2)c2c3c(sc2n1)COC(C)(CC)C3 (stereo unspecified),-14.8%

row,Structure (SMILES),inhibition
1,O=C(OCC(=O)c1cccs1)c1ccc([N+](=O)[O-])o1,-0.43%
2,COc1ccccc1CNS(=O)(=O)c1cc2c3c(c1)CCC(=O)N3CCC2,-12.5%
3,CCCCCC(=O)N1C[C@H](O)[C@@H](n2cc(COC(=O)c3ccccc3)nn2)C[C@@H]1c1ccc(C)cc1,7.84%
4,O=C(NC1=CC(=O)c2ccccc2C1=O)c1ccccc1,99.3% (active)
5,CCOC(=O)c1ccc(Nc2cc3ccccc3c(=O)[nH]2)cc1,24.6%
6,Clc1ccc(C2=CSC3=Nc4cccc5cccc(c45)N23)cc1,94.7% (active)
7,Cc1cccc(C)c1NC(=O)CNC(=O)c1c(C)nn(-c2ccccc2)c1C,-17.8%
8,O=C1Nc2ccc([N+](=O)[O-])cc2C1=Nc1cccc(CO)c1,58.4% (active)
9,Nc1ccc(N=Nc2ccccc2Cl)c(N)n1,8.04%
10,COCCn1nnnc1C(c1cc2ccc(OC)cc2[nH]c1=O)N1CCc2ccccc2C1 (stereo unspecified),20.7%
11,CC1CCCCC12NC(=O)N(CC(=O)OCC(=O)NCc1ccc(F)cc1)C2=O (stereo unspecified),-0.61%
12,NC1=CC(=O)C(=O)c2cccnc21,95.4% (active)
13,COC(=O)[C@]12C[C@H](CC(=O)NCc3ccc(C)o3)C(=O)N(CCC3=CCCCC3)C1=C[C@H](C(C)(C)C)O[C@@H]2C,9.58%
14,CCN(CC(=O)Nc1c(F)cccc1F)C(=O)c1cnc(C)cn1,2.27%
15,CCOC(=O)c1ccc(NC(=O)c2nc[nH]c2C(=O)N[C@@H](CCCCNC(=O)OC(C)(C)C)C(=O)OC(C)(C)C)cc1,12.5%
16,CCN(CC)CCCC(C)n1c2nc(=O)[nH]c(=O)c-2nc2cc(Cl)ccc21 (stereo unspecified),98.9% (active)
17,COc1ccc2c(c1)c(=Cc1ccc(N(C)C)cc1)c1cc(-c3ccccc3)[n+](C)n12,-15.8%
18,O=C(Nc1cccc(S(=O)(=O)N2CCCCC2)c1)c1ccc2c(c1)OCO2,-5.32%
19,Cc1ccc(CSc2nc(-c3ccccc3)c(C#N)c(=O)[nH]2)cc1,13.2%
20,CCOC(=O)N1CCC(c2cc(=O)n(-c3ccccc3)[nH]2)CC1,-6.72%
21,C=CCC[C@@H](CCCCC)OC(=O)/C=C/[C@@H](O)[C@H](O)C[C@H](O)CC=C,-0.24%
22,CN1c2ccc(C=O)c3c(C=O)ccc(c23)N(C)C1(C)C,-100%
23,CC1=NN(c2ccc(Cl)c(C(=O)O)c2)C(=O)/C1=C/c1ccc(-c2ccccc2[N+](=O)[O-])o1,5.11%

row,Structure (SMILES),inhibition
1,COc1ccccc1C1C(C#N)=C(N)Oc2c1c(-c1ccccc1)nn2-c1ccccc1 (stereo unspecified),1.06%
2,Cc1ccc(S(=O)(=O)/N=C2\C=C(NS(=O)(=O)c3ccc(C)cc3)C(=O)c3ccccc32)cc1,38.1% (active)
3,COc1ccc(NC(=O)C[C@H]2C(=O)N(CCc3ccccc3)C[C@@H]2C)cc1,-25.5%
4,COc1ccc(C(=O)/C=C/c2ccc(-c3ccccc3)cc2)cc1CSCC(=O)O,0.4%
5,CCn1nnnc1SCC(=O)Nc1ccc(N(C)C)cc1,6.35%
6,COc1cccc(NC(=O)C(=O)c2cn(CC(=O)N3CCOCC3)c3ccccc23)c1,0.94%
7,Cc1ccccc1-n1c(SCC(=O)Nc2cccc3ccccc23)nc(O)cc1=O,-11.1%
8,O=S(=O)(Nc1ccc(O)c2ccccc12)c1ccc(OC(F)(F)F)cc1,10.3%
9,CC(C)Oc1ccc(CN2CCC2(C)C(=O)NCc2ccc(C(F)(F)F)cc2)cc1 (stereo unspecified),8.85%
10,Oc1c(C=Nc2cccc3nsnc23)ccc2ccccc12,100% (active)
11,O=C(NCc1ccc(F)cc1)c1cc(C2CCCCN2C(=O)C2CCCCC2)on1 (stereo unspecified),-10.2%
12,CN(C)c1ccc(N/C=C/C(=O)C(F)(F)F)cc1,5.61%
13,CCN(CC)C(=O)[C@@H]1C=C2c3cccc4[nH]c(Br)c(c34)C[C@H]2N(C)C1,-5.37%
14,CCOc1cc(NC(=O)c2ccccc2C(=O)O)c(OCC)cc1NC(=O)c1ccccc1F,-9.49%
15,Cc1nnc(SC(C)C(=O)Nc2ccc(S(=O)(=O)NC3CCCCC3)cc2)s1 (stereo unspecified),-7.87%
16,Cn1c(=NC(=O)c2cnccn2)sc2ccccc21,5.19%
17,CCNC(=S)N1CCN(c2ncccn2)CC1,-9.28%
18,COc1ccc(F)cc1C(=O)C1CCCN(C(=O)CCc2ccccn2)C1 (stereo unspecified),-14.7%
19,O=C(COc1ccc(Cl)cc1)N1CCN(c2cccc(C(F)(F)F)c2)CC1,-7.38%
20,CCN(CC)P(=O)(Oc1cccc(C)c1)N(CC)CC,-12.8%
21,CC(=O)N1CCN(c2ccc(NCc3ccc(C(C)C)cc3)cc2)CC1,-11.5%
22,Oc1c(CN2CCN(c3ccc(F)cc3)CC2)cc(Cl)c2cccnc12,-0.25%
23,Cc1cc(C)cc(NC(=S)NCCc2c[nH]c3ccccc23)c1,-3.11%

row,Structure (SMILES),inhibition
1,Cc1cc(OC(C)C(=O)Nc2ccc(S(=O)(=O)Nc3onc(C)c3C)cc2)cc(C)c1Cl (stereo unspecified),12.3%
2,O=C1C=C(NS(=O)(=O)c2ccccc2)C(=O)c2ccccc21,15.4%
3,Cc1oc2c(F)c(F)c(F)c(F)c2c1S(=O)(=O)Nc1cccc(C(F)(F)F)c1,13.9%
4,O=C1Nc2ccccc2-n2nnnc2C1N1CCN(c2cccc(C(F)(F)F)n2)CC1 (stereo unspecified),-5.01%
5,CCOc1ccc(C(=O)Nc2ccc(S(=O)(=O)NCC3CCCO3)cc2)cc1OCC (stereo unspecified),-7.98%
6,Oc1ccc(N=Cc2sc3ccccc3c2Cl)cc1,-0.82%
7,Cc1nnc(NC(=O)Nc2ccc(Cl)c(Cl)c2)s1,-15.1%
8,Cc1cc(C(=O)N/N=C/c2ccc(O)c([N+](=O)[O-])c2)c(C)n1-c1ccc(F)cc1,8.57%
9,Cc1ccc(OCc2nnc(SC/C=C/c3ccccc3)n2Cc2ccco2)cc1,15.3%
10,CCN(C[C@H]1N[C@@](CC)(C(=O)OC)[C@H]2C(=O)N(Cc3ccccc3)C(=O)[C@@H]12)S(=O)(=O)c1ccc(C(F)(F)F)cc1,7.2%
11,COc1ccccc1N=Nc1c(O)[nH]c(=S)[nH]c1=O,30.5% (active)
12,Oc1c(Cl)cc(Cl)c(Cl)c1Cc1c(O)c(Cl)cc(Cl)c1Cl,31.2% (active)
13,Oc1ccc(/C=N/Nc2ccc(C(F)(F)F)cn2)cc1O,-17.2%
14,COc1ccc(C(=O)COC(=O)c2ccc([N+](=O)[O-])s2)cc1OC,12.4%
15,O=C(NC1CCCCC1)N1CCc2[nH]c3ccccc3c2C1,-22.6%
16,COC(=O)[C@@]12C[C@@H](CC(=O)NCc3cccc(C(F)(F)F)c3)C(=O)N(Cc3ccco3)C1=CCC(C)(C)C2,12.2%
17,CC(C)Cn1c(N)c(C(=O)NCc2cccs2)c2nc3ccccc3nc21,-76.7%
18,COc1cc(NC(=O)COC(=O)c2ccc([N+](=O)[O-])s2)cc(OC)c1OC,81.3% (active)
19,Cc1cc(C)c2c(=O)[nH]c(SCC(=O)Nc3ccc(Br)cc3)nc2n1,-13.3%
20,COc1cc2c(cc1OC)C(Cc1cc(OC)c(OC)cc1[N+](=O)[O-])=NCC2,-18.3%
21,CC(C)(C)c1ccc(S(=O)(=O)NCC2CCN(C(=O)C(=O)c3cc4ccccc4o3)CC2)cc1,-5.86%
22,CN1CCN(Cc2nc3cc(NC(=O)COc4ccc([N+](=O)[O-])cc4)ccc3n2C)CC1,-12.5%
